Data taken from PubChem BioAssay AID1789 (The Scripps Research Institute Molecular Screening Center, 2009).
Where “and” joins values, the source holds several entries; their conditions need not be identical. Equal values may be shown once. In all, about 290,000 compounds went through this assay and about 2,700 (0.93%) were called active.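 How the source made its calls: active means inhibition above the screen-wide mean plus 3 SD, computed separately per campaign (cut at about 16% in these data); inactive means the rest.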 The list comes from a sample in which actives are over-represented; it also holds similar structures and randomly drawn compounds.

The compounds below were run on Heat shock protein HSP 90 (rabbit reticulocyte lysate; luciferase refolding) (assay: HSP90 inhibitors, primary screen, cell lysate, luminescence (AID 1789;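 further: 0% = DMSO wells and 100% = 60 µM geldanamycin wells; inhibitors lower the luminescence because luciferase stays unfolded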)). Settings: 3 h, at 5.6 µM, active compounds read high.

inhibition, active:
O=c1oc2ccccc2cc1-c1cn(-c2ccccc2)c(=S)[nH]1 65.7%, O=C(Cn1c[n+](CC(=O)c2ccc([N+](=O)[O-])cc2)cn1)c1ccc([N+](=O)[O-])cc1 17.4% and 20.8%, COc1cccc(/C=C/c2ccc3ccccc3n2)c1OC(C)=O 26.1%, CC(C)Nc1ccc(-n2nc3ccccc3[n+]2[O-])cc1 20.2%, COc1ccc(-n2nnnc2-c2nc3ccccc3s2)cc1 19.1%, O=C(CN1C(=O)c2ccccc2S1(=O)=O)N1CCc2ccccc21 56.6%, Cc1cc(C(=O)COC(=O)C2CC2)c(C)n1-c1ccc(F)cc1 84.2%, CSCCC(C(=O)NC1=NCCS1)N1C(=O)c2ccccc2C1=O (stereo not drawn) 33.2%, CN(C)c1ccc(-n2cccc2/C=N/n2cnnc2)cc1 54.3%, Cc1ccc(-n2c(SCC(=O)Nc3ncc(Cl)cc3Cl)nc3ccccc32)cc1 19.5%, N#C/C=C\Oc1ccc(Cl)cc1N 19.9%, CCCCC(=O)Nc1nc(C)c(-c2csc(Nc3ccc(Cl)cc3)n2)s1 16.9%

inhibition, inactive:
COc1ccc(C)cc1NC(=O)CSc1ccc(Cl)cc1 1.35%, O=C(c1noc2c1CCCC2)N1CCc2ccccc2C1 3.28%, Cc1ccc(C)c(NS(=O)(=O)c2c(C)[nH]c(C)c2C(=O)N2CCCCC2)c1 3.8%, O=C(CN1C(=O)c2ccccc2S1(=O)=O)NC1CCCCC1 0.8%, Cc1ccc(/C=C2/SC(=S)N(CCC(=O)NCCCN3CCOCC3)C2=O)cc1 -1.06%, Cc1cc(N/C=C\C(=O)c2ccc(Cl)c(Cl)c2)no1 -0.49%, Cc1c(C(=O)N(C)CCc2cnn(C)c2)oc2c(F)cccc12 -3.1%, Cc1ccc(NC(=O)C(=O)NCc2ccco2)c(C)c1 -1.76%, COc1ccc(N2CCN(C(=O)C3CCN(C(=O)c4ccccc4Cl)CC3)CC2)cc1 1.46%, CCOC(=O)C1CCN(S(=O)(=O)c2c(C)noc2C)CC1 -1.41%, COc1ccc(-c2cc(=O)oc3cc(OC(C)C(=O)Nc4ccc(CN5CCOCC5)cc4)ccc23)cc1 (stereo not drawn) -1.3%, CC(NC(=O)c1ccco1)c1ccc2c(c1)OCO2 (stereo not drawn) -2.76%, COc1cc(C2C(C(=O)OCCC#N)=C(C)NC3=C2S(=O)(=O)c2ccccc23)cc(OC)c1OC (stereo not drawn) 3.37%, CCn1cc(CN2CCC(C(=O)Nc3cccc(-c4cccc(Cl)c4)c3)CC2)cn1 7.07%, Cc1ccc(NC(=O)Cn2nc(C)c3ccccc3c2=O)c(C)c1 -0.05%, O=C(O)Cc1sc(-c2ccccc2)nc1-c1cccs1 -2.42%, COC(=O)c1ccc(Nc2ncnc3sccc23)cc1 -0.64%, Cc1ccc(NC(=O)C(=O)NCc2ccc(/C=N/NC(=O)c3c(C)nc4cc(C)ccn34)o2)cc1 0.35%, CCOc1cc(C2/C(=C(/O)c3ccc(S(=O)(=O)N4CCCCC4)cc3)C(=O)C(=O)N2CCOC)ccc1O (stereo not drawn) -4.72%, CCN(CC)S(=O)(=O)c1ccc(-c2cn3ccc(C)cc3n2)cc1 1.15%, CC(C)(C)c1ccc(C(=O)NCCn2c(N)c(C#N)c3nc4ccccc4nc32)cc1 2.15%, O=C(NCc1cccnc1)c1ccccc1NC(=O)c1c(F)cccc1F -0.75%, O=C(/C=C/c1ccc2c(c1)OCO2)NCc1cn2cc(Cl)ccc2n1 -0.84%, C=CCSc1nsc(NC(=O)Nc2cccc(C(C)=O)c2)n1 -1.06%, Cc1ccc(-n2c(C)cc(C(=O)CN3C(=O)C(=O)N(C4CCCC4)C3=O)c2C)cc1 -3.59%, C=CCn1c(C)cc(C(=O)CN2C(=O)c3ccccc3C2=O)c1C -0.12%, CCN(CCCNC(=O)CCn1c(=O)[nH]c2ccsc2c1=O)c1ccccc1 0.39%, COCC1CCN(C(=O)C2CCC(=O)N(Cc3cccc(C(F)(F)F)c3)C2)CC1 (stereo not drawn) 2.25%, O=C(Nc1ccc(N2CCOCC2)cc1)c1ccc2c(c1)OCO2 4.41%, O=S(=O)(NC1CCCCC1N1CCN(c2ccccc2F)CC1)c1ccccc1 (stereo not drawn) 2.71%, CN(C)c1ccc(C2N(C)C(=O)c3ccccc3N2C)cc1 (stereo not drawn) 4.78%, Cc1cccc(C)c1Nc1nnc(SCC(=O)Nc2sccc2C#N)s1 3.59%, COc1ccc(OCc2cccc(C(=O)N3CCCC3)c2)cc1 12.3%, O=C(OCc1ccc(Br)cc1)c1cccc(-c2nnc(-c3ccccc3)o2)c1 3.03%, COc1ccc(C(=O)N[C@H](C(=O)NCc2ccccc2)C(C)C)cc1 -4.29%, O=C(NC1CCCCC1)C1c2ccccc2C(=O)N1Cc1ccco1 (stereo not drawn) -0.31%, COc1ccccc1CNC(=O)[C@@H]1CCCN1C(=O)[C@@H]1Cc2ccccc2CN1C(=O)OC(C)(C)C 0.82%, Cc1cc(C)n2nc(SCC(=O)NC(=O)NCc3ccco3)nc2n1 0.53%, COc1ccc(Nc2ncnc3sc(-c4ccccc4)cc23)c(OC)c1 -1.63%, C[n+]1cc(-c2ccccc2)oc1-c1ccccc1 0.81%, CCOc1cccc(-n2nnnc2-c2ccc(OC)cc2)c1 1.88%, COCCn1c(N)c(NCc2ccccc2)c(=O)[nH]c1=O 7.03%, CCCCOc1ccc(-c2nnc(-c3ccco3)o2)cc1 -4.76%, Cc1onc(-c2ccccc2)c1C(=O)N1CCN(S(=O)(=O)c2ccccc2C(F)(F)F)CC1 -1.81%, CCOc1ccccc1NS(=O)(=O)c1c[nH]c(C(=O)OC)c1 -0.36%, OC(c1nc2ccc(F)cc2[nH]1)C(O)c1nc2ccc(F)cc2[nH]1 (stereo not drawn) -4.25%
